The inhibition is the change of the read-out against control, counted positive when it falls.

Molecules are shown by their SMILES. Active and inactive are the calls of the source. Cut-off read from the data, not from the text of the source, unless noted: active = inhibition above about 28%; inactive = the rest.

The values that follow come from PubChem BioAssay.

Tested on in one experiment: not listed separately
Kind of experiment: StAR promoter reporter inhibitors, counter-screen for LRH-1 inverse agonist project, cell-based, luminescence, high throughput (AID 651611). To be noted: StAR promoter luciferase reporter counterscreen, at 3.6 µM, hits give high values. (A counterscreen serves to expose hits that act by an unwanted route or on another target.)
For the compound `CCn1cc(Br)c(C(=O)Nc2ccccc2C(=O)OC)n1`, the inhibition is 7.57% (inactive).

`CCn1c(SCC(=O)Nc2ccc(Cl)cc2)nnc1C1CC1`: the inhibition was 14% (inactive).

Take `COc1ccc(NS(=O)(=O)c2cccc(NC(=O)c3ccc(Cl)nc3)c2)cc1`: the inhibition is 37.9% (active).

Consider `COc1ccccc1NC(=O)c1ccc(NC(=O)COC(=O)C(C)C)cc1`, for which the inhibition was 12.5% (inactive).

For the compound `Cc1cccc(NC(=O)CSC2=NN3CCCC(=O)N=C3S2)c1C`, the inhibition was -10.1% (inactive).

Take `O=C(N/N=C/c1ccc([N+](=O)[O-])o1)c1ccc2c(c1)OCO2`: the inhibition is 37.2% (active).

Turning to `CN(C)c1ccc(CNc2ncnc3sccc23)cc1`, the inhibition was 2.38% (inactive).

Turning to `Cc1cc(Br)ccc1NC(=O)CN1C(=O)CCC1=O`, the inhibition is 7.63% (inactive).

With `O=C(Nc1nc(-c2ccccn2)cs1)c1ccc([N+](=O)[O-])o1`, the inhibition is 32% (active).

In the case of `CC(=O)Nc1ccc(NC(=O)COC(=O)c2c(C)nn(-c3ccccc3)c2C)cc1`, the inhibition is 10.2% (inactive).

With `COc1ccc(OC)c(C2=NS(=O)(=O)N(C)C(C(=O)Nc3ccc(C(C)=O)cc3)=C2)c1`, the inhibition is 4.76% (inactive).

As to `O=C(COC(=O)C1CC1)NCCc1ccc(Cl)cc1`, the inhibition is 4.21% (inactive).

Take `COC(=O)c1ccc(NC(=O)CN2CCN(S(=O)(=O)c3cc(Cl)ccc3OC)CC2)cc1`: the inhibition was 9.56% (inactive).

Consider `Cc1cc(C(=O)N/N=C/c2ccc([N+](=O)[O-])o2)c(C)o1`, for which the inhibition was 9.16% (inactive).

Regarding `COc1ccc(CC(NC(C)=O)C(=O)NC2CCN(c3nnnn3-c3ccccc3)CC2)cc1` (stereo not given), the inhibition was 10.5% (inactive).

In the case of `COc1cc(N)c(Cl)cc1C(=O)OCC(=O)N1c2ccccc2NC(=O)C1(C)C`, the inhibition was 11.8% (inactive).

For the compound `COc1ccc(C2(C)NC(=O)N(CC(=O)Nc3ccc(C)cc3Br)C2=O)cc1OC` (stereo not given), the inhibition is 15.7% (inactive).

As to `CCOc1ccc(NC(=O)CN2CCN(C3c4ccccc4-c4ccccc43)CC2)cc1`, the inhibition is 9.85% (inactive).

Turning to `COc1ccc(N2C(=O)C(Cl)=C(N3CCOCC3)C2=O)cc1`, the inhibition was 6.88% (inactive).

For `NC(=S)Nc1ccc(Oc2ccc(NC(N)=S)cc2)cc1`, the inhibition was 5.35% (inactive).

Regarding `COc1ccc(CNC(=O)O[C@@H]2C[C@H]3C(=O)N(c4ccccc4)C(=O)[C@H]3[C@@]3(CN(S(=O)(=O)c4ccc(C)cc4)C[C@H]3C)[C@@H]2O)cc1OC`, the inhibition is 9.47% (inactive).

With `COC(=O)c1ccc(NC(=O)CSC2=NCCN2)cc1`, the inhibition was -0.27% (inactive).

Regarding `O=C(CNc1cccc2ccccc12)N/N=C/c1ccc([N+](=O)[O-])o1`, the inhibition is 27.6% (inactive).

Turning to `CN(C)c1ccc(CN(C(=O)C2COc3ccccc3O2)C2CCS(=O)(=O)C2)cc1` (stereo not given), the inhibition is 3.73% (inactive).

`S=C(Nc1ccc(Br)cc1)Nc1ccc2c(c1)OCCO2`: the inhibition was -74.4% (inactive).

On to `CCN(CC)c1ccc(NC(=O)CSc2nnc(N)s2)cc1C`, for which the inhibition is -2.14% (inactive).

Take `COc1cc(-c2noc(C)c2-c2ccc(N(C)C)nc2)cc(OC)c1OC`: the inhibition is 58.7% (active).

Consider `O=C(N/N=C/c1ccc([N+](=O)[O-])o1)c1ccccc1-n1cccc1`, for which the inhibition is 32.3% (active).

For `COc1ccc(C2=CC(=O)OC3(CCCCC3)O2)cc1`, the inhibition was 15.4% (inactive).

`Cc1ccc(NC(=O)CSc2nc3ncc(Br)cc3[nH]2)cc1C`: the inhibition is 10.7% (inactive).

Turning to `COc1cc2c(cc1OC)CN(C(=O)CN1CCN(S(=O)(=O)c3ccc(C)c(C)c3)CC1)CC2`, the inhibition is 19.9% (inactive).

In the case of `COc1c(/C=N/NC(N)=S)c(C)nn1-c1ccccc1`, the inhibition was 1.43% (inactive).

For the compound `Cc1nc2ccccc2n1/N=C/c1ccc([N+](=O)[O-])s1`, the inhibition was 20.9% (inactive).

Regarding `Cc1ccc(Sc2ccc(NC(=O)CCl)cc2)cc1C`, the inhibition was 0.02% (inactive).

Take `Cc1ccc(S(=O)(=O)NCc2ccncc2)c(C)c1C`: the inhibition was 17.9% (inactive).

Regarding `Cc1ccc(NNC(N)=S)cc1Cl`, the inhibition was 11.6% (inactive).

As to `CSc1nc(SCC(=O)NCc2ccco2)c2c3c(sc2n1)COC(C)(C)C3`, the inhibition was 6.43% (inactive).

On to `COc1cccc(NC(=O)N(C)C[C@H]2Oc3cc(C#Cc4ccncc4)ccc3S(=O)(=O)N([C@H](C)CO)C[C@H]2C)c1`, for which the inhibition is 28% (active).

For the compound `COc1ccc(NC(=O)COC(=O)/C=C/C(=O)OCC(=O)Nc2ccc(OC)c(Cl)c2)cc1Cl`, the inhibition was 6.28% (inactive).

As for `Cc1cccc(CN2C(=O)CSc3ccc(C(=O)NC4CC4)cc32)c1`, the inhibition is 10.4% (inactive).

In another experiment the target is Nuclear receptor subfamily 5 group A member 2 (Homo sapiens) (UniProt O00482). Kind of experiment: LRH-1 (NR5A2) inverse agonists, retest, confirmation, cell-based, luminescence (AID 651613; in the data active = inhibition above about 42%;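 note: HEK293T cells co-transfected with LRH-1 and StAR promoter luciferase reporter; 0% = vehicle wells and 100% = parental cells lacking receptor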). To be noted: cell-based LRH-1 luciferase reporter, inverse agonism; at 3.6 µM; hits give high values. (In general: In a reporter assay the amount or activity of a reporter protein is the signal.)
Chain of Nuclear receptor subfamily 5 group A member 2 (Homo sapiens) (O00482 whole entry, looked up): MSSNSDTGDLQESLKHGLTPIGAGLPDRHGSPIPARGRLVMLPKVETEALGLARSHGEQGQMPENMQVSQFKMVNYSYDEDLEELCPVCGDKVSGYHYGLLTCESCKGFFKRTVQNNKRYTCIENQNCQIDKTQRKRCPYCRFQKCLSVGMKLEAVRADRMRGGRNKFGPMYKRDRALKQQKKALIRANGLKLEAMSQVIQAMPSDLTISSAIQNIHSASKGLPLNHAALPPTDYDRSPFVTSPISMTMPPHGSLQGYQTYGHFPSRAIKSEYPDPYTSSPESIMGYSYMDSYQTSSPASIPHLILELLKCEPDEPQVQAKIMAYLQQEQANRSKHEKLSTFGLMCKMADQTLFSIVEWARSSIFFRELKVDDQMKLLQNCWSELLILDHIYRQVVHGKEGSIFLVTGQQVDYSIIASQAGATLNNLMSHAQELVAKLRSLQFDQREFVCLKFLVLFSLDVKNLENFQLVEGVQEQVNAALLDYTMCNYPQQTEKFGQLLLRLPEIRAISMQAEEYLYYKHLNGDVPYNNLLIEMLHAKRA
For the compound `CCn1cc(Br)c(C(=O)Nc2ccccc2C(=O)OC)n1`, the inhibition was 47.4% (active).

For `CCn1c(SCC(=O)Nc2ccc(Cl)cc2)nnc1C1CC1`, the inhibition is 50.6% (active).

Turning to `COc1ccc(NS(=O)(=O)c2cccc(NC(=O)c3ccc(Cl)nc3)c2)cc1`, the inhibition was 63.3% (active).

Turning to `COc1ccccc1NC(=O)c1ccc(NC(=O)COC(=O)C(C)C)cc1`, the inhibition is 62.7% (active).

With `Cc1cccc(NC(=O)CSC2=NN3CCCC(=O)N=C3S2)c1C`, the inhibition is 53.1% (active).

With `O=C(N/N=C/c1ccc([N+](=O)[O-])o1)c1ccc2c(c1)OCO2`, the inhibition is 78.3% (active).

For the compound `CN(C)c1ccc(CNc2ncnc3sccc23)cc1`, the inhibition is 71% (active).

On to `Cc1cc(Br)ccc1NC(=O)CN1C(=O)CCC1=O`, for which the inhibition was 58.1% (active).

On to `O=C(Nc1nc(-c2ccccn2)cs1)c1ccc([N+](=O)[O-])o1`, for which the inhibition is 69.5% (active).

As to `CC(=O)Nc1ccc(NC(=O)COC(=O)c2c(C)nn(-c3ccccc3)c2C)cc1`, the inhibition was 51.6% (active).

In the case of `COc1ccc(OC)c(C2=NS(=O)(=O)N(C)C(C(=O)Nc3ccc(C(C)=O)cc3)=C2)c1`, the inhibition is 44.8% (active).

Consider `O=C(COC(=O)C1CC1)NCCc1ccc(Cl)cc1`, for which the inhibition was 45.3% (active).

As for `COC(=O)c1ccc(NC(=O)CN2CCN(S(=O)(=O)c3cc(Cl)ccc3OC)CC2)cc1`, the inhibition is 60.3% (active).

As to `Cc1cc(C(=O)N/N=C/c2ccc([N+](=O)[O-])o2)c(C)o1`, the inhibition is 71.5% (active).

In the case of `COc1ccc(CC(NC(C)=O)C(=O)NC2CCN(c3nnnn3-c3ccccc3)CC2)cc1` (stereo not given), the inhibition was 45.1% (active).

Turning to `COc1cc(N)c(Cl)cc1C(=O)OCC(=O)N1c2ccccc2NC(=O)C1(C)C`, the inhibition was 19.4% (inactive).

`COc1ccc(C2(C)NC(=O)N(CC(=O)Nc3ccc(C)cc3Br)C2=O)cc1OC` (stereo not given): the inhibition is 40.8% (inactive).

Consider `CCOc1ccc(NC(=O)CN2CCN(C3c4ccccc4-c4ccccc43)CC2)cc1`, for which the inhibition was 66.5% (active).

`COc1ccc(N2C(=O)C(Cl)=C(N3CCOCC3)C2=O)cc1`: the inhibition was 34.9% (inactive).

Take `NC(=S)Nc1ccc(Oc2ccc(NC(N)=S)cc2)cc1`: the inhibition was 31.2% (inactive).

`COc1ccc(CNC(=O)O[C@@H]2C[C@H]3C(=O)N(c4ccccc4)C(=O)[C@H]3[C@@]3(CN(S(=O)(=O)c4ccc(C)cc4)C[C@H]3C)[C@@H]2O)cc1OC`: the inhibition is 18.4% (inactive).

On to `COC(=O)c1ccc(NC(=O)CSC2=NCCN2)cc1`, for which the inhibition was 54.5% (active).

On to `O=C(CNc1cccc2ccccc12)N/N=C/c1ccc([N+](=O)[O-])o1`, for which the inhibition is 56.1% (active).

For `CN(C)c1ccc(CN(C(=O)C2COc3ccccc3O2)C2CCS(=O)(=O)C2)cc1` (stereo not given), the inhibition was 35.1% (inactive).

Regarding `S=C(Nc1ccc(Br)cc1)Nc1ccc2c(c1)OCCO2`, the inhibition is -51.1% (inactive).

Regarding `CCN(CC)c1ccc(NC(=O)CSc2nnc(N)s2)cc1C`, the inhibition was 57.1% (active).

Take `COc1cc(-c2noc(C)c2-c2ccc(N(C)C)nc2)cc(OC)c1OC`: the inhibition was 53% (active).

`O=C(N/N=C/c1ccc([N+](=O)[O-])o1)c1ccccc1-n1cccc1`: the inhibition is 71.6% (active).

As for `COc1ccc(C2=CC(=O)OC3(CCCCC3)O2)cc1`, the inhibition is 63.9% (active).

As to `Cc1ccc(NC(=O)CSc2nc3ncc(Br)cc3[nH]2)cc1C`, the inhibition is 54.5% (active).

Turning to `COc1cc2c(cc1OC)CN(C(=O)CN1CCN(S(=O)(=O)c3ccc(C)c(C)c3)CC1)CC2`, the inhibition is 49.3% (active).

`COc1c(/C=N/NC(N)=S)c(C)nn1-c1ccccc1`: the inhibition was 39.5% (inactive).

For `Cc1nc2ccccc2n1/N=C/c1ccc([N+](=O)[O-])s1`, the inhibition was 68.2% (active).

`Cc1ccc(Sc2ccc(NC(=O)CCl)cc2)cc1C`: the inhibition is 52.6% (active).

Regarding `Cc1ccc(S(=O)(=O)NCc2ccncc2)c(C)c1C`, the inhibition is 56.9% (active).

Take `Cc1ccc(NNC(N)=S)cc1Cl`: the inhibition was 53.4% (active).

With `CSc1nc(SCC(=O)NCc2ccco2)c2c3c(sc2n1)COC(C)(C)C3`, the inhibition is 54.7% (active).

Take `COc1cccc(NC(=O)N(C)C[C@H]2Oc3cc(C#Cc4ccncc4)ccc3S(=O)(=O)N([C@H](C)CO)C[C@H]2C)c1`: the inhibition was 50.6% (active).

Turning to `COc1ccc(NC(=O)COC(=O)/C=C/C(=O)OCC(=O)Nc2ccc(OC)c(Cl)c2)cc1Cl`, the inhibition is 50.8% (active).

For the compound `Cc1cccc(CN2C(=O)CSc3ccc(C(=O)NC4CC4)cc32)c1`, the inhibition is 62.2% (active).
